Screening data as filed in PubChem.
LmPK inh: blocks Leishmania mexicana pyruvate kinase activity. AID 1721. 290,000 tested, 0.37% active. Q27686. purified LmPK, Kinase-Glo ATP luminescence, 1 h. Potency, µM (titrated, usually from 57.5 µM), for the others: at the top dose activity change, negative = inhibition, usual class: inhibitors; also: potency is read from the fitted curve at half-maximal effect; % is scaled to controls: 0 for no effect and ±100 for the full control effect
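qHTS format; LmPK 0.1 nM; substrates PEP 0.5 mM and ADP 0.1 mM. One-hour room-temperature incubation, then coupled luciferase luminescence; 0.5 nM enzyme wells mark activation.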
TbPYK inhibitor: T. brucei pyruvate kinase inhibition. Q57TT1. TbPYK enzyme, Kinase-Glo Plus ATP luminescence, 45 min. Potency, µM (series often up to 76.8 µM), without a hit: top-dose activity, negative = inhibition, most hits filed as inhibitors. 410,000 tested, 0.12% active; also: potency is read from the fitted curve at half-maximal effect; % is scaled to controls: 0 for no effect and ±100 for the full control effect; nearly all actives have a fitted effect of over 50% in size
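TbPYK + substrate in 50 mM TEA pH 7.2, 100 mM KCl, 10 mM MgCl2, 0.05% BSA, 0.01% Tween-20; cpd pinned; ADP 130 uM final; 45 min RT; Kinase-Glo Plus 10 min; luminescence endpoint.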
Giardia FBPA inh: inhibitors of Giardia lamblia fructose-1,6-bisphosphate aldolase; purified Giardia FBPA; 290,000 tested, 0.71% active; Potency, µM (doses to about 59.6 µM), for inactives: top-dose activity, negative = inhibition, actives largely listed as inhibitors; A8B2U2; also: potency is read from the fitted curve at half-maximal effect; % is scaled to controls: 0 for no effect and ±100 for the full control effect; nearly all actives have a fitted effect of over 55% in size
Target sequence (A8B2U2 whole entry, looked up): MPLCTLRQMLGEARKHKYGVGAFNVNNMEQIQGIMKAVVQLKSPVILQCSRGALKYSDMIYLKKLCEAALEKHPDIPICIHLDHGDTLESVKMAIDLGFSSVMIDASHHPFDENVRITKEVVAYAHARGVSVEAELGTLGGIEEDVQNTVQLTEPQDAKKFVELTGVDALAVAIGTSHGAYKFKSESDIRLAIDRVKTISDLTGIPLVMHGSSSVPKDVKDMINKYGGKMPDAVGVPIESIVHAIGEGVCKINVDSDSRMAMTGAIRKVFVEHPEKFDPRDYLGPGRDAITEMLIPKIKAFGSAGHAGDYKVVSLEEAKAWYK
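Giardia FBPA (40 nM reagent) was preincubated 10 min at RT with compound (up to 57.5 uM final), then substrate plus GAPDH/TPI/NAD/arsenate coupling system with diaphorase/resazurin was added; resorufin fluorescence (525/598 nm) was read after 20 min.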
Shiga toxin inh: blocks Shiga toxin action in Vero cells; inhibition, % at 38.7 µM; Vero cells, Shiga toxin protein synthesis inhibition reporter; 290,000 tested, 9.2% active; in the data active = inhibition mostly above about 28%, no sharp cut-off; inactive = mostly below about 43%; also: 0% is about no effect
RE007 growth inh: less growth of the S. pombe RE007 Vpr strain | S. pombe RE007 Vpr strain, BacTiter-Glo ATP luminescence, 24 h | Potency, µM (highest dose often 92.2 µM), without a hit: top-dose activity change, negative = less growth, usual class: inhibitors | AID 651644 | 360,000 tested, 0.21% active; active = well fitted falling curve with a large enough effect; inconclusive = small, poorly fitted or top-dose-only effect; inactive = no such curve, though single readings can be large or run the other way; also: potency is read from the fitted curve at half-maximal effect; % is scaled to controls: 0 for no effect and ±100 for the full control effect; nearly all actives have a fitted effect of over 50% in size
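Fission yeast RE007 carrying one integrated HIV-1 vpr copy, seeded at OD 0.01 in PMG+AL medium with 23 nL pinned compound. Grown 24 h at 30 degrees; viability read by BacTiter-Glo luminescence after 5 min.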
Cycloheximide cs: counter-screen for Shiga toxin inhibitors: cycloheximide protein synthesis inhibition. cell reporter, cycloheximide protein synthesis inhibition counterscreen. max response, %. 300,000 tested, 12% active. AID 2314; in the data active = max response mostly above about 13%, no sharp cut-off; inactive = mostly below about 14%; also: read at 38.3 µM for the half of the compounds with a filed dose; 0% is about no effect
The depositor's hits bear a star; [ ] = remark or other dose. Only a selection was taken, and hits are over-represented in it overall. Unless noted, calls follow the shape of the dose curve; as a rule, active = well fitted curve in the direction sought with a large enough effect; inconclusive = small, poorly fitted or top-dose-only effect, or another doubt; inactive = no such curve, though single readings can be large; an effect the other way counts as inactive or inconclusive.

`COc1ccc(CNc2nc3nc(C)c(Cl)c(C)n3n2)cc1OC` gave TbPYK inhibitor 3% and RE007 growth inh -1%.
`COc1ccccc1OCCn1c(=O)n(C)c2ccccc21` gave LmPK inh -3%, TbPYK inhibitor -9%, Giardia FBPA inh -2%, Shiga toxin inh 28*, RE007 growth inh 1% and Cycloheximide cs 21*.
Screening COc1ccccc1/C=C1\SC(=S)N(CCC(=O)Nc2cccc(O)c2)C1=O returned LmPK inh -2%, TbPYK inhibitor 5%, Giardia FBPA inh 1%, Shiga toxin inh 27*, RE007 growth inh -8% and Cycloheximide cs 17*.
For O=C(N=Nc1c(O)n(Cc2ccccc2)c2ccccc12)c1cc2ccccc2cc1O the results were LmPK inh -2%, TbPYK inhibitor -5%, Giardia FBPA inh inconclusive, Shiga toxin inh 22, RE007 growth inh 4% and Cycloheximide cs 16*.
Screening CCOc1ccc(CNCc2ccccc2Cl)cc1 returned LmPK inh 0%, TbPYK inhibitor 1%, Giardia FBPA inh -1%, Shiga toxin inh 51*, RE007 growth inh -9% and Cycloheximide cs 32*.
`CC(Oc1ccccc1)C(=O)N1CCN(Cc2cc(=O)n3nc(-c4ccccc4Cl)sc3n2)CC1` (stereo unspecified) gave TbPYK inhibitor -1%.
For COc1ccc(CCNC(=O)c2ccc3nc(N4CCCCC4)sc3c2)cc1OC the results were LmPK inh -4%, TbPYK inhibitor -4%, Giardia FBPA inh 4%, Shiga toxin inh 34*, RE007 growth inh -12% and Cycloheximide cs 22*.
For O=C(Nc1ccccc1-c1ccccc1)C1CCCCC1 the results were LmPK inh 9%, TbPYK inhibitor 3%, Giardia FBPA inh 6%, Shiga toxin inh -3, RE007 growth inh 15% and Cycloheximide cs -4.
Screening O=C(NC(=S)NCCCN1CCOCC1)c1ccc(Br)cc1 returned LmPK inh -2%, TbPYK inhibitor 3%, Giardia FBPA inh 2%, Shiga toxin inh 25, RE007 growth inh 9% and Cycloheximide cs 21*.
`O=C(c1cc2ccccn2n1)N1CCC2(CC1)OCCO2` gave LmPK inh -2%, TbPYK inhibitor 2%, Giardia FBPA inh 3%, Shiga toxin inh -6, RE007 growth inh -9% and Cycloheximide cs 6.
`O=C(c1cc(-c2ccc(O)cc2)on1)N1CCCC1` gave LmPK inh -6%, TbPYK inhibitor 6%, Giardia FBPA inh 11%, Shiga toxin inh 97*, RE007 growth inh 11% and Cycloheximide cs 37*.
`COc1cc2ccccc2cc1C(=O)Nc1ccccc1Cl` gave LmPK inh -1%, TbPYK inhibitor -3%, Giardia FBPA inh inconclusive, Shiga toxin inh 71*, RE007 growth inh -9% and Cycloheximide cs 86*.
`N/C(Cc1ccc(Cl)cc1)=N\OC(=O)c1ccc2ccccc2c1` gave LmPK inh -4%, TbPYK inhibitor -7%, Giardia FBPA inh 7%, Shiga toxin inh 5, RE007 growth inh 10% and Cycloheximide cs 9.
For COc1ccc(CN(Cc2ccco2)C(=O)COc2ccccc2OC)cc1 the results were TbPYK inhibitor 7%.
Screening O=C1c2ccccc2C(=O)C1c1ccc(Br)cc1 returned LmPK inh -6%, TbPYK inhibitor -3%, Giardia FBPA inh -14%, Shiga toxin inh 88*, RE007 growth inh 2% and Cycloheximide cs 19*.
For Nc1c(C(=O)Nc2ccccc2)sc2nc(-c3ccco3)ccc12 the results were LmPK inh -1%, TbPYK inhibitor -5%, Giardia FBPA inh 0%, Shiga toxin inh 95*, RE007 growth inh -5% and Cycloheximide cs 27*.
For Cc1cc(N=Nc2ccc(C)c(N=Nc3cc(C)c(N)cc3N)c2)c(N)cc1N the results were LmPK inh 20µM*, TbPYK inhibitor -4%, Giardia FBPA inh inconclusive, Shiga toxin inh 76*, RE007 growth inh -15% and Cycloheximide cs 62*.
`Cc1cccnc1NC(=S)NC(=O)/C=C/c1ccccc1` gave LmPK inh -1%, TbPYK inhibitor -3%, Giardia FBPA inh inconclusive, Shiga toxin inh 78*, RE007 growth inh -4% and Cycloheximide cs 31*.
CCOC(=O)C1(CC2CCCCO2)CCN(S(=O)(=O)c2c(C)nn(C)c2C)CC1 (stereo unspecified) was read as LmPK inh 13%, TbPYK inhibitor 0%, Giardia FBPA inh -1%, Shiga toxin inh 15, RE007 growth inh 5% and Cycloheximide cs -1.
`COc1ccccc1-c1nnc(SC(C)C(=O)O)n1-c1ccccc1` (stereo unspecified) gave LmPK inh 0%, TbPYK inhibitor -18%, Giardia FBPA inh 2%, Shiga toxin inh -5, RE007 growth inh 0% and Cycloheximide cs 1.
Screening CC(=O)Nc1ccc(CCc2nc3ccccc3[nH]2)cc1 returned LmPK inh 0%, TbPYK inhibitor -4%, Giardia FBPA inh -16%, Shiga toxin inh 14, RE007 growth inh 4% and Cycloheximide cs 3.
For CCS(=O)(=O)c1ccc2oc(Nc3ccc(OC)cc3)nc2c1 the results were LmPK inh 9%, TbPYK inhibitor -5%, Giardia FBPA inh -6%, Shiga toxin inh 38, RE007 growth inh -4% and Cycloheximide cs 22.
For O=C(NCCc1ccccc1)c1cccs1 the results were LmPK inh -17%, TbPYK inhibitor 4%, Giardia FBPA inh 2%, Shiga toxin inh 50, RE007 growth inh 3% and Cycloheximide cs 29*.
Screening CCn1c(COc2cccc(C)c2)nc2ccccc21 returned LmPK inh -1%, TbPYK inhibitor 2%, Giardia FBPA inh 0%, Shiga toxin inh 15, RE007 growth inh -21% and Cycloheximide cs 21*.
`CC(=O)c1ccc(NC(=O)Cn2nc(C(F)(F)F)c3c2CCC3)cc1` gave TbPYK inhibitor -1%.
`CCOc1ccc(NC(=O)c2c(NC(=O)Cc3ccccc3)sc3c2CCCC3)cc1` gave TbPYK inhibitor 4%.
For CC(C)CCOc1ncnc2c1sc1nc3c(cc12)CSC(C)(C)C3 the results were LmPK inh 0%, TbPYK inhibitor -12%, Giardia FBPA inh 5%, Shiga toxin inh -7, RE007 growth inh -3% and Cycloheximide cs 15*.
For Cc1cn([C@H]2C[C@H](O)[C@@H](CNCc3ccc(CN(C)S(C)(=O)=O)o3)O2)c(=O)[nH]c1=O the results were TbPYK inhibitor 3% and RE007 growth inh -13%.
